The text below walks through data of PubChem BioAssay.

A short description of experiment [1]: inhibitors of TNFa-induced NFkB p65 translocation, primary screen, imaging, HUVEC, MLSMR starter and 10KST1 sets (AID 438;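 active means inhibition above 20% together with a positive visual image hit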;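 further: compound added about 3h40 before a 20 min TNFalpha stimulation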;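 on inhibition: signal is the nuclear over cytoplasmic p65 intensity ratio per well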). As to conditions: HUVEC TNFa-induced p65 nuclear translocation; cell count: measured here: nuclei count (cytotoxicity indicator), at 2.08 µM; inhibition: at 2 µM, stronger effect = higher value, 0% TNFa-plus-vehicle, 100% no-TNFa wells.
Experiment [2] is described as follows: inhibitors of mutant huntingtin aggregation, primary screen, imaging, exon1htt(103Q)mCFP cells, high-content imaging (AID 483;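 active means visual image review flags a hit and inhibition of aggregation exceeds 20%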;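 further: compound exposure lasted 3 days before fixation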;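 on nuclei count: percent of the per-plate median nuclei count of sample wells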). As to conditions: exon1htt(103Q)mCFP cell line, aggregate imaging, at 2 µM; inhibition of aggregation: stronger effect = higher value; nuclei count: measured here: cell count, toxicity.
Experiment [3] can be described thus: inhibitors of E-selectin induction by TNFa, primary screen, imaging, HUVEC, immunofluorescence, MLSMR starter and 10KST1 sets (AID 487;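 active means visually confirmed hit in the image check and inhibition above 20%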;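 on inhibition: signal is fraction of cell area covered by stained E-selectin grains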;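 on nuclei count: 100% = median nuclei count of all wells on the same plate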). As to conditions: HUVEC TNFalpha-induced E-selectin immunofluorescence imaging, at 2 µM; inhibition: stronger effect = higher value; nuclei count: measured here: cell number, toxicity.
Experiment [4] has as its target Voltage-gated potassium channel subunit beta-2 (Rattus norvegicus) (UniProt P62483). As to the kind of experiment: KvBeta enzyme negative modulators, primary screen, biochemical, NADPH fluorescence (AID 622).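 Further: slope of raw intensity against log time taken from 70 to 1610 s.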 The note with it: recombinant KvBeta, 4-cyanobenzaldehyde reduction, at 10 µM, stronger effect = higher value.
The target is the same in experiment [5]. As to the kind of experiment: KvBeta positive modulators, primary screen, biochemical, NADPH fluorescence (AID 623;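 active means NADPH fluorescence slope more negative than the mean of all samples by about 3 SD, 99.7% confidence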;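 further: fluorescence intensity change per second fitted from 20 to 320 s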). The note with it: Recombinant KvBeta, NADPH fluorescence decrease slope, 10 min; at 10 µM; stronger effect = lower value.
In experiment [6] the target is Alpha-2C adrenergic receptor (Homo sapiens) (UniProt P18825). In words: modulators of alpha2C/GIRK thallium flux, primary screen, cell-based, HEK293 alpha2C/GIRK1/2 (AID 624;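 active means fluorescence slope after compound addition differing from the mean of all screened samples at 99.7% confidence, in either direction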;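 further: slope of fluorescence ratio to pre-addition baseline per second over 15 to 24 s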). The note with it: thallium flux BTC fluorescence, at 10 µM, actives lie on both sides.
Experiment [7] is described as follows: inhibitors of Sendai virus-induced IRF3 signaling, primary screen, TLR/RLR signaling modifier project, cell-based, Sendai virus stimulus, luciferase, 10K MLSCN set (AID 602276;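 active means inhibition at or above 50% at 10 µM; inactive means inhibition below 50%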;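 further: firefly luciferase from ISG56 promoter only with Renilla not read in this screen; 0% = Sendai virus plus DMSO and 100% = medium plus DMSO without virus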). As to conditions: HEK293 RL24 IRF3 luciferase reporter, at 10 µM, stronger effect = higher value. (A reporter such as luciferase makes a cellular process visible.)
Experiment [8] is described as follows: inhibitors of poly I:C-induced TLR3 signaling, primary screen, cell-based, poly I:C stimulus, luciferase, 10K MLSCN set (AID 602277;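 active means inhibition of the reporter signal at or above 50%; inactive means inhibition below 50%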). As to conditions: HEK293-TLR3 RL24 IRF3 luciferase reporter, at 10 µM, stronger effect = higher value.

Activity calls are given as the source filed them.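 How the source made its calls, unless noted: active means fluorescence slope higher than the sample average by over 3 SD (cut at about -0.22 in these data, passing the limit was not always enough); inactive means the rest.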

Sequence of Alpha-2C adrenergic receptor (Homo sapiens) (P18825 whole entry, looked up): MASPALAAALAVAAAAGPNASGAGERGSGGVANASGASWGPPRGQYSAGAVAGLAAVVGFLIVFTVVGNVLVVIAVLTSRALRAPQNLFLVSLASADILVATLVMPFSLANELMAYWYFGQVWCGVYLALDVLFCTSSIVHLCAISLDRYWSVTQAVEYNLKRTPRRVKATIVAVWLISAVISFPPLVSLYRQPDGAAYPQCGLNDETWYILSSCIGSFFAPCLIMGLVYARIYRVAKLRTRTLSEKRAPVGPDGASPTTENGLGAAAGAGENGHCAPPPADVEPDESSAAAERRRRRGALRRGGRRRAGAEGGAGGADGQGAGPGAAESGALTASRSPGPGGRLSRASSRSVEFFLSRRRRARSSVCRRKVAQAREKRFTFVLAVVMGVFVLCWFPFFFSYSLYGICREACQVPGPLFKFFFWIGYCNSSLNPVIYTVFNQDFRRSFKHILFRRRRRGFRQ
Sequence of Voltage-gated potassium channel subunit beta-2 (Rattus norvegicus) (P62483 whole entry, looked up): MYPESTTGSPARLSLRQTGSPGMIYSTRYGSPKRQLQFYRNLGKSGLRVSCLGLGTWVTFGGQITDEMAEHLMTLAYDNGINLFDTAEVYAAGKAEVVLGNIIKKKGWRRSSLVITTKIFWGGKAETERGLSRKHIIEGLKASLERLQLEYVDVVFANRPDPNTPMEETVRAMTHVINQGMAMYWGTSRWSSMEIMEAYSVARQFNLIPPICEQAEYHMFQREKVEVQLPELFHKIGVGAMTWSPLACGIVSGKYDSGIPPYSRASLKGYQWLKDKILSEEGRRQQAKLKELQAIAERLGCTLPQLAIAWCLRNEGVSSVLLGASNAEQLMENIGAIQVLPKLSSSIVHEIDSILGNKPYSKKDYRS

On to `Clc1ccc(Nc2ncnc3c2cnn3-c2ccccc2)cc1`, for which the cell count in experiment [1] was 703. The inhibition in experiment [1] was 0% (inactive); in experiment [3], -14.4% (inactive); in experiment [7] it was -24% (inactive); in experiment [8], -67.8% (inactive). Further, the inhibition of aggregation in experiment [2] was 19% (inactive). In addition, the nuclei count in experiment [2] amounted to 95.2%; in experiment [3] it was 105%. Also, in experiment [4], the fluorescence slope is -0.496 (inactive). Further, in experiment [5], the NADPH fluorescence slope was -1.9e-05 (inactive). In addition, the slope in experiment [6] is 0.0059 (inactive).

For the compound `CCCCN(C)C(=O)c1cn(C)c2ccc(S(=O)(=O)N(C)C)cc2c1=O`, in experiment [1], the cell count is 559. The inhibition in experiment [1] was -5.1% (inactive); in experiment [3] it was 39.3% (inactive); in experiment [7], 6.56% (inactive); in experiment [8] it was 27.1% (inactive). Besides, in experiment [2], the inhibition of aggregation is 15.7% (inactive). The nuclei count in experiment [2] came out at 76.4%; in experiment [3] it was 105%. The fluorescence slope in experiment [4] was -0.6 (inactive). For the same compound, in experiment [5], the NADPH fluorescence slope is -3.3e-05 (inactive). Also, the slope in experiment [6] was 0.00635 (inactive).

Consider `Cc1cccc(N2C(=O)CC(N3CCN(c4cccc(C(F)(F)F)c4)CC3)C2=O)c1` (configuration not stated), for which the cell count in experiment [1] was found to be 593. Further, the inhibition was -7.2% (inactive) in experiment [1], -13.6% (inactive) in experiment [3], 10.3% (inactive) in experiment [7] and 36.4% (inactive) in experiment [8]. In experiment [2], the inhibition of aggregation was 3.8% (inactive). Moreover, the nuclei count was 126% in experiment [2] and 119% in experiment [3]. In experiment [4], the fluorescence slope was -0.386 (inactive). For the same compound, in experiment [5], the NADPH fluorescence slope is 8.5e-06 (inactive). Further, the slope in experiment [6] was 0.00436 (inactive).

Take `COc1ccccc1NC(=O)CSc1nnc(Cc2cccn2C)n1-c1ccc(F)cc1`: the cell count in experiment [1] was determined as 508. Further, the inhibition in experiment [1] is -7.5% (inactive); in experiment [3] it was -51.1% (inactive); in experiment [7], 11.3% (inactive); in experiment [8], 37.8% (inactive). Moreover, the inhibition of aggregation in experiment [2] is 30.2% (inactive). Besides, the nuclei count was found to be 86.3% in experiment [2] and 113% in experiment [3]. Also, the fluorescence slope in experiment [4] is -0.529 (inactive). In addition, the NADPH fluorescence slope in experiment [5] is -2.1e-05 (inactive). In addition, the slope in experiment [6] was 0.00524 (inactive).

Turning to `CCOC(=O)c1ccc(N2Cc3cc(C)c(C)cc3C2)cc1O`, the cell count in experiment [1] was determined as 744. In addition, the inhibition in experiment [1] was 2.9% (inactive); in experiment [3], -36.2% (inactive); in experiment [7] it was -26.7% (inactive); in experiment [8], -52.7% (inactive). In experiment [2], the inhibition of aggregation is 6.2% (inactive). The figures for the nuclei count in experiment [2] and in experiment [3] were 92.7% and 119%, respectively. Besides, in experiment [4], the fluorescence slope is -0.457 (inactive). The NADPH fluorescence slope in experiment [5] was -1.3e-05 (inactive). The slope in experiment [6] was 0.00595 (inactive).

With `CN1CCN(C2=C(Cl)C(=O)N(c3cccc(Cl)c3)C2=O)CC1`, the cell count in experiment [1] is 396. For the same compound, the inhibition in experiment [1] is 5.9% (inactive); in experiment [3], -1.1% (inactive); in experiment [7] it was 5.11% (inactive); in experiment [8] it was 13.1% (inactive). Also, the inhibition of aggregation in experiment [2] is 8.6% (inactive). Moreover, the figures for the nuclei count in experiment [2] and in experiment [3] were 91.3% and 97.4%, respectively. The fluorescence slope in experiment [4] is -0.355 (inactive). In experiment [5], the NADPH fluorescence slope was -3.9e-05 (inactive). Further, the slope in experiment [6] is 0.00541 (inactive).

Consider `C/C=C/c1ccc(OCCn2cncn2)c(OC)c1`, for which the cell count in experiment [1] was 746. Moreover, the inhibition in experiment [1] was -6.6% (inactive); in experiment [3] it was -73.8% (inactive); in experiment [7] it was -19.9% (inactive); in experiment [8], 2% (inactive). Moreover, in experiment [2], the inhibition of aggregation is -27.6% (inactive). For the same compound, the nuclei count in experiment [2] worked out at 132%; in experiment [3], 120%. Also, the fluorescence slope in experiment [4] was -0.519 (inactive). Also, the NADPH fluorescence slope in experiment [5] was 3.6e-05 (inactive). Also, in experiment [6], the slope is 0.00659 (inactive).

For `COc1cccc(C2C(C(N)=O)=C(C)Nc3nc(CCCO)nn32)c1OC` (configuration not stated), in experiment [1], the cell count was 480. For the same compound, the inhibition in experiment [1] was 5% (inactive); in experiment [3], -24.5% (inactive); in experiment [7] it was -11.2% (inactive); in experiment [8], 7.06% (inactive). Also, the inhibition of aggregation in experiment [2] was 11.5% (inactive). Besides, the nuclei count in experiment [2] is 102%; in experiment [3], 94.1%. Moreover, the fluorescence slope in experiment [4] is -0.455 (inactive). Further, in experiment [5], the NADPH fluorescence slope was -2.8e-05 (inactive). The slope in experiment [6] is 0.00572 (inactive).

`CCc1nc2scc(-c3ccccc3)c2c(=O)n1N`: the cell count in experiment [1] worked out at 414. Further, the inhibition in experiment [1] was 10.9% (inactive); in experiment [3] it was -361% (inactive); in experiment [7], -8.38% (inactive); in experiment [8], -30.6% (inactive). Moreover, in experiment [2], the inhibition of aggregation is 0% (inactive). Also, the nuclei count in experiment [2] is 98.5%; in experiment [3], 142%. Further, the fluorescence slope in experiment [4] is -0.437 (inactive). The NADPH fluorescence slope in experiment [5] was 6.4e-05 (inactive). The slope in experiment [6] is 0.00592 (inactive).

For `CC1CN(CC(O)COc2ccccc2C(C)(C)C)CC(C)O1` (configuration not stated), the cell count in experiment [1] was found to be 609. Besides, the inhibition in experiment [1] was -29.6% (inactive); in experiment [3] it was -32.5% (inactive); in experiment [7] it was 10.2% (inactive); in experiment [8], 23.2% (inactive). The inhibition of aggregation in experiment [2] was -10.6% (inactive). Further, the nuclei count in experiment [2] came out at 108%; in experiment [3], 101%. In experiment [4], the fluorescence slope was -0.509 (inactive). Besides, the NADPH fluorescence slope in experiment [5] is 1.1e-05 (inactive). Besides, the slope in experiment [6] was 0.00559 (inactive).

On to `c1cc(CNc2ccc3c(c2)OCO3)ccn1`, for which the cell count in experiment [1] came out at 240. Moreover, the inhibition in experiment [1] is -3.9% (inactive); in experiment [3], -91.7% (inactive); in experiment [7] it was -9.22% (inactive); in experiment [8], 13.6% (inactive). Further, in experiment [2], the inhibition of aggregation was 17.7% (inactive). Also, the results for the nuclei count in experiment [2] and in experiment [3] were 83.7% and 112%, respectively. Also, the fluorescence slope in experiment [4] is -0.48 (inactive). The NADPH fluorescence slope in experiment [5] is -1.4e-05 (inactive). Moreover, the slope in experiment [6] was 0.00585 (inactive).

With `CC(=O)c1sc(NC(=O)C2COc3ccccc3O2)nc1C` (configuration not stated), the cell count in experiment [1] turned out to be 604. The inhibition in experiment [1] is -0.3% (inactive); in experiment [3], 19.7% (inactive); in experiment [7] it was 15.8% (inactive); in experiment [8], -48.7% (inactive). For the same compound, in experiment [2], the inhibition of aggregation was 24.9% (inactive). The figures for the nuclei count in experiment [2] and in experiment [3] were 87.8% and 104%, respectively. In addition, in experiment [4], the fluorescence slope is -0.586 (inactive). In addition, the NADPH fluorescence slope in experiment [5] is -2.4e-05 (inactive). Further, the slope in experiment [6] is 0.00774 (inactive).

Broadly, the inhibition is the change of the read-out against control, counted positive when it falls.
